An excerpt weighted towards active compounds, which were near 0.51% of everything screened.
FMDV RLuc: FMDV antiviral activity by Renilla signal; FMDV replicon cells, Renilla luciferase signal; Potency, µM (top dose mostly 57.5 µM), for the others: top-dose activity change, negative = inhibition, actives largely listed as inhibitors; 120,000 compounds, 0.32% hits; further: nearly all actives have a fitted effect of over 55% in size
FMDV antiviral: FMDV antiviral activity by firefly signal. FMDV antiviral cell assay, firefly luciferase signal. AID 1745856. Potency, µM (doses to about 57.5 µM), for the others: top-dose activity change, negative = inhibition, usual class: inhibitors. 120,000 compounds, 0.23% hits; further: nearly all actives have a fitted effect of over 60% in size
An asterisk follows results filed as active; ? = inconclusive; [ ] = remark or other dose. The call rests on the fitted dose curve. On the % scale 0 is the no-effect control and ±100 the full control effect; potency means the concentration at half of the fitted maximal effect.

SMILES	FMDV RLuc	FMDV antiviral
Cc1cccc(N2CCN(c3ncnc4c3nc3n4CCCCC3)CC2C)c1 (stereo not given)	2.5µM*	2.8µM*
Cc1cccc(C)c1NC(=O)Cn1c(=O)c2c(ncn2CC(C)C)n(Cc2ccccc2)c1=O	-4%	-8%
CCOc1ccc(OC(=O)c2c(-c3ccccc3Cl)noc2C)cc1	?	28µM*
Cc1[nH]c2ccc(F)cc2c1C(=O)CCl	2%	13%
CCOC(=O)N1CCN(c2ncc3c(n2)CC(c2ccc(OC)c(OC)c2)CC3=O)CC1 (stereo not given)	-5%	-2%
Cn1c(=O)c2c(nc(Cl)n2CC(=O)c2ccc(C(C)(C)C)cc2)n(C)c1=O	11µM*	?
C/C=C/C=C/C(=O)NC1CC2CCC1(C)C2(C)C (stereo not given)	-3%	22%
O=C(NC1CCCC1)c1ccc2c(c1)N(Cc1ccc(F)cc1)C(=O)c1ccccc1S2	18%	-22%
COc1cc(/C=C(/CC(=O)O)c2nc3ccccc3s2)cc(OC)c1	3%	0%
COc1ccc(CNC(=O)C(=O)Nc2ccc(C)cc2C)cc1	-4%	19%
COc1cc(/C=C/C(=O)c2cccc(O)c2)cc(Cl)c1O	-5%	0%
COC(=O)c1[nH]c(C)c(/C(O)=C2\C(=O)C(=O)N(CCCn3ccnc3)C2c2ccccc2F)c1C (stereo not given)	-6%	-1%
Cc1ccc(C(=O)N2CCC(c3nc4cc(C(F)(F)F)ccc4s3)CC2)cn1	14µM*	?
CCc1ccc(-c2nc(C)c(C(C)=O)s2)cc1	14%	129%
O=C(CSc1ncnc2ccccc12)c1ccc2c(c1)OCCCO2	14µM*	-31%
O=C(NCc1ccco1)c1cc(-c2ccccn2)nc2cc(F)ccc12	-5%	7%
Cc1n[nH]c(C)c1Cl	-8%	11%
O=C(CSc1nnc(-c2ccncc2)n1C1CC1)c1cc2cc(Cl)ccc2o1	-1%	0%
O=[N+]([O-])c1ccc(C(=C(c2ccccc2)c2ccccc2)c2ccc([N+](=O)[O-])cc2)cc1	3.2µM*	2.5µM*
O=C(Nc1ccc(N2CCCCC2)c2ccncc12)C1CCC1	-5%	8%
N#Cc1ccc(NCCNC(=O)Nc2ccccc2)nc1	-41%	0%
Cc1ccc(NC(=O)CN2C(=O)C3(SCC(=O)N3c3cccc(Cl)c3)c3ccccc32)cc1C (stereo not given)	13µM*	?
O=C(CN1C(=O)c2ccccc2S1(=O)=O)c1ccc(F)cc1	13%	11µM*
CCC(=O)Nc1nnc(SCc2cc(=O)c3cc(C)ccc3[nH]2)s1	-17%	-1%
Cc1ccc(C)c(-c2csc(Nc3ccc(S(N)(=O)=O)cc3)n2)c1	18µM*	?
SMILES	FMDV RLuc	FMDV antiviral
Cc1ccc(NC(=O)Cn2c(=O)oc3cc(S(=O)(=O)N4CCCCC4)ccc32)c(C)c1	8.9µM*	?
COc1ccc(NC(=O)c2c(NCc3cccs3)sc3c2CCCCC3)c(OC)c1	170%	-6%
Cc1ccc(NC(=O)Cc2ccc(-n3c(C)nc4cccnc43)cc2)c(Cl)c1	10µM*	14µM*
COc1ccc(C(C)=O)cc1COc1ccc2ccc(=O)oc2c1	2%	8%
O=C(NCc1ccccn1)c1ccc(C2CCCCC2)cc1	8%	0%
CCc1ccccc1NC(=O)NCc1ccc2c(c1)CCN2C(=O)c1ccccc1	-16%	-21%
Cc1cc(C)cc(Oc2ccc(C#N)c(C#N)c2)c1	21%	0%
CC(C)(C)c1ccc(OCCOc2ccccc2/C=C(/C#N)C(N)=O)cc1	4%	161%
Fc1ccc(OCc2nnc(-c3ccccc3)o2)cc1F	25%	123%
CNc1snc(C)c1C(=O)OCc1csc(-c2ccc(F)cc2)n1	0.71µM*	?
Cc1ccc(S(=O)(=O)CCC(=O)N2CCN(c3nc4c(C)c(Cl)ccc4s3)CC2)cc1	-11%	-1%
COc1ccc(-n2nnnc2C2CCN(S(=O)(=O)c3ccc(F)cc3Cl)CC2)cc1	-1%	-1%
CCOC(=O)CN(CC(=O)NC(=O)NC)CC(C)C	0%	-4%
CCOc1cc(C2CC(=O)Nc3c(-c4ccc(OC)cc4)csc32)ccc1OCC(N)=O (stereo not given)	8.9µM*	13µM*
Cc1ccc2nc(C)c(C(=O)N3CCN(Cc4ccccc4C)CC3)cc2c1	16µM*	16µM*
O=C(NC1CCCC1)c1ccc2c(c1)N(Cc1ccccc1)C(=O)c1ccccc1S2	?	25µM*
COc1ccc(Br)cc1/C=C(\C#N)C(N)=C(C#N)C#N	-1%	37%
Cc1cc(C(=O)Cn2cnc3c2c(=O)n(C)c(=O)n3C)c(C)n1C	42%	0%
COC(=O)C1(NC(=O)COc2ccc(Cl)cc2Cl)CCCCC1	8.9µM*	8.9µM*
O=C(CSc1cnc2ccccc2n1)c1ccc2c(c1)OCCO2	0%	13%
CCOc1ccc2nc(N(Cc3cccnc3)C(=O)c3cccs3)sc2c1	4%	55%
COc1ccc(-c2nc(C#N)c(N3CCN(C)CC3)o2)cc1OC	5%	28%
O=C(NCc1ccncc1)c1ccc(C2CCCCC2)cc1	3.5µM*	?
COc1ccc(OC)c(C2CC(c3ccc(NS(C)(=O)=O)cc3)=NN2C(=O)c2cccs2)c1 (stereo not given)	4%	8%
CCCCc1ccc(NC(=O)c2ccc3c(c2)CCN3S(=O)(=O)CC)cc1	25µM*	8.9µM*
SMILES	FMDV RLuc	FMDV antiviral
N#Cc1ccc(Oc2ccc(Cl)c(Oc3ccc(C#N)c(C#N)c3)c2)cc1C#N	2.5µM*	?
COc1ccc(OC)c(NC(=O)Cc2c(C)c3ccc(OC)cc3oc2=O)c1	50%	11%
CCN1CCN(CCOc2ccc3c(=O)c(-c4ccc(Cl)cc4)coc3c2)CC1	18µM*	-9%
CC1OC(OC2CCC3(C=O)[C@H]4CCC5(C)C(C6=CC(=O)OC6)CCC5(O)[C@@H]4CCC3(O)C2)CC(O)C1O (stereo not given in full)	0.28µM*	?
CC1OC(OC2CCC3(C=O)[C@H]4CCC5(C)C(C6=CC(=O)OC6)CCC5(O)[C@@H]4CCC3(O)C2)C(O)C(O)C1O (stereo not given in full)	-75%	-79%
COc1ccc(Cl)cc1NC(=O)[C@H]1C[C@@H]2CCCN2[C@]12C(=O)Nc1c(Cl)cc(C)cc12	11%	6%
CCN1CCN(CCOc2ccc3c(=O)c(-c4ccc(Br)cc4)coc3c2)CC1	?	37%
Cc1cccc(NC(=O)/C(C#N)=C/c2cc(C(C)(C)C)c(O)c(C(C)(C)C)c2)c1C	6.3µM*	?
CCCc1cc(=O)oc2cc(OCC(=O)OC)ccc12	-12%	2%
COc1ccccc1NC(=O)CSc1ccc(-c2sc(C)nc2C)nn1	20%	5%
CCc1cccc(OCC(O)Cn2cnc3c2c(=O)n(C)c(=O)n3C)c1 (stereo not given)	-28%	-28%
C=CCOc1cccc(CNC(C)(C)CO)c1	7%	3%
Nc1nccnc1C(=O)NCc1ccnc(OCc2ccccc2)c1	10µM*	22µM*
CCc1ccc2oc(C(=O)NCCc3ccc(OC)c(OC)c3)cc(=O)c2c1	?	35µM*
CCNc1nc2c(c(=O)n(C)c(=O)n2C)n1CC(O)COc1ccccc1 (stereo not given)	-11%	-1%
O=C(NCc1ccc(C(=O)N2CCCCC2)cc1)c1cccc(C(F)(F)F)c1	3%	-16%
COc1cc(CN(C(=O)c2cccc(Cl)c2)c2ccccn2)cc(OC)c1OC	65%	?
COC(=O)c1[nH]c(C)c(/C(O)=C2\C(=O)C(=O)N(CCCn3ccnc3)C2c2cccc(OC)c2)c1C (stereo not given)	-2%	-1%
CCCC(C)NC(=O)C1CCN(C(=O)c2ccc(C(F)(F)F)cc2)CC1 (stereo not given)	10%	27%
CCNc1cc(C)nc(Nc2ccc(NC(=O)c3ccccc3F)cc2)n1	28µM*	?
CC(C)=CC(=O)Nc1sc(C)c(C)c1C#N	3%	89%
O=C(Nc1cccnc1)c1ccc(SC(F)(F)F)cc1	-25%	112%
O=C(c1ccnc(Cl)c1)N1CCC(c2nc3cc(C(F)(F)F)ccc3s2)CC1	?	11µM*

High-throughput results deposited in PubChem BioAssay by National Center for Advancing Translational Sciences (NCATS).
